# Structures can show the parent of a compound that is named as a salt.
# Tests used:
# [1] = tested on: S. cerevisiae SK1 pCDA2-eGFP (USY613), sporulating; assay: CDA2-GFP sporulation assay sensitivity score (z-score vs DMSO controls); higher = stronger inhibition of sporulation, active = hit call of the paper;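 further: active if sensitivity score above 5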
# [2] = tested on: S. cerevisiae AD1-9 (efflux-pump deficient), vegetative growth in YPD; assay: growth sensitivity score (doubling time z-score vs DMSO controls); higher = slower growth, strongly negative scores also mark growth inhibition (complete suppression), active = hit call of the paper
# Summary of the method: (§1)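 Yeast (Saccharomyces cerevisiae BY4741 and AD1-9) was grown in rich medium in microtiter plates from a starting OD600 of 0.065, with optical density read every 15 min over 24 hours. The growth sensitivity score was the difference between compound and solvent-only means, divided by the solvent-only standard deviation. Every experiment had eight solvent-only wells.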
# [3] = tested on: S. cerevisiae BY4741 (wild-type), vegetative growth in YPD; assay: as above
# Summary of the method: as §1
# [4] = stock concentration (mM, diluted 1:100): 7.6
# [5] = stock concentration (mM, diluted 1:100): 7.7
# [6] = stock concentration (mM, diluted 1:100): 8.2
# [7] = stock concentration (mM, diluted 1:100): 8.6
# [8] = stock concentration (mM, diluted 1:100): 8.7
# [9] = stock concentration (mM, diluted 1:100): 8.9
# [10] = stock concentration (mM, diluted 1:100): 9
# [11] = stock concentration (mM, diluted 1:100): 9.7
# [12] = stock concentration (mM, diluted 1:100): 9.8
# [13] = stock concentration (mM, diluted 1:100): 19.9
# [14] = stock concentration (mM, diluted 1:100): 11.3
# [15] = stock concentration (mM, diluted 1:100): 10.1
# [16] = stock concentration (mM, diluted 1:100): 10
smiles,measurement,setting,value
CN1CC[C@]23CCCC[C@H]2[C@H]1Cc1ccc(O)cc13 [Levorphanol tartrate],CDA2-GFP sporulation assay sensitivity score,[1]; [4],-2.67 (inactive)
same,growth sensitivity score,[2]; [4],-1.11 (inactive)
same,growth sensitivity score,[3]; [4],-0.24 (inactive)
CCC(COC(=O)c1cc(OC)c(OC)c(OC)c1)(c1ccccc1)N(C)C (stereo not given) [Trimebutine maleate],CDA2-GFP sporulation assay sensitivity score,[1]; [5],0.35 (inactive)
same,growth sensitivity score,[2]; [5],3.33 (active)
same,growth sensitivity score,[3]; [5],0.59 (inactive)
COc1ccc2c(c1)[C@]13CCCC[C@@H]1[C@H](C2)N(C)CC3 [Dextromethorphan hydrobromide],CDA2-GFP sporulation assay sensitivity score,[1]; [6],14.1 (active)
same,growth sensitivity score,[2]; [6],-0.05 (inactive)
same,growth sensitivity score,[3]; [6],-0.39 (inactive)
CCOC(=O)C1(c2ccccc2)CCN(CCC(C#N)(c2ccccc2)c2ccccc2)CC1 [Diphenoxylate],CDA2-GFP sporulation assay sensitivity score,[1]; [7],1.47 (inactive)
same,growth sensitivity score,[2]; [7],5.75 (active)
same,growth sensitivity score,[3]; [7],-0.94 (inactive)
CC(NC(C)(C)C)C(=O)c1cccc(Cl)c1 (stereo not given) [Bupropion hydrochloride],CDA2-GFP sporulation assay sensitivity score,[1]; [8],3.2 (inactive)
same,growth sensitivity score,[2]; [8],-0.08 (inactive)
same,growth sensitivity score,[3]; [8],-0.87 (inactive)
COc1ccc(C(CN(C)C)C2(O)CCCCC2)cc1 (stereo not given) [Venlafaxine hydrochloride],CDA2-GFP sporulation assay sensitivity score,[1]; [9],-0.02 (inactive)
same,growth sensitivity score,[2]; [9],-1.06 (inactive)
same,growth sensitivity score,[3]; [9],-0.63 (inactive)
Cc1ncc2n1-c1ccc(Cl)cc1C(c1ccccc1F)=NC2 [Midazolam hydrochloride],CDA2-GFP sporulation assay sensitivity score,[1]; [10],6.54 (active)
same,growth sensitivity score,[2]; [10],12.1 (active)
same,growth sensitivity score,[3]; [10],0.95 (inactive)
CN1CCC(c2ccc(F)cc2)C(COc2ccc3c(c2)OCO3)C1 (stereo not given) [Methyl paroxetine],CDA2-GFP sporulation assay sensitivity score,[1]; [11],0.37 (inactive)
same,growth sensitivity score,[2]; [11],35 (active)
same,growth sensitivity score,[3]; [11],2.48 (active)
CN1CC[C@]2(c3cccc(O)c3)Cc3nc4ccccc4cc3C[C@H]2C1,CDA2-GFP sporulation assay sensitivity score,[1]; [12],5.85 (inactive)
same,growth sensitivity score,[2]; [12],-2.02
same,growth sensitivity score,[3]; [12],0.13 (inactive)
Cc1ccc(-c2nc3ccc(C)cn3c2CC(=O)N(C)C)cc1 [Zolpidem tartrate],CDA2-GFP sporulation assay sensitivity score,[1]; [13],1.79 (inactive)
same,growth sensitivity score,[2]; [13],-1.48 (inactive)
same,growth sensitivity score,[3]; [13],-0.6 (inactive)
CC(C)CC(N(C)C)C1(c2ccc(Cl)cc2)CCC1 (stereo not given) [Sibutramine],CDA2-GFP sporulation assay sensitivity score,[1]; [14],3.27 (inactive)
same,growth sensitivity score,[2]; [14],5.47 (active)
same,growth sensitivity score,[3]; [14],3.69 (active)
C=C(C)CN1CC[C@]23c4c5ccc(O)c4O[C@H]2c2[nH]c4ccccc4c2C[C@@]3(O)C1C5,CDA2-GFP sporulation assay sensitivity score,[1]; [15],4.94 (inactive)
same,growth sensitivity score,[2]; [15],11.1 (active)
same,growth sensitivity score,[3]; [15],0.61 (inactive)
OC1CCCCC1N1CCC(c2ccccc2)CC1 (stereo not given) [Vesamicol hydrochloride],CDA2-GFP sporulation assay sensitivity score,[1]; [16],1.08 (inactive)
same,growth sensitivity score,[2]; [16],-0.57 (inactive)
same,growth sensitivity score,[3]; [16],-0.16 (inactive)
COc1ccc2[nH]cc(C3=CCNCC3)c2c1,growth sensitivity score,[2]; [15],-2.3
same,growth sensitivity score,[3]; [15],-0.36 (inactive)
C[N+]1(C)CCN(c2ccccc2)CC1 [Dimethylphenylpiperazinium Iodide],CDA2-GFP sporulation assay sensitivity score,[1]; [16],-0.6 (inactive)
same,growth sensitivity score,[2]; [16],-0.59 (inactive)
same,growth sensitivity score,[3]; [16],-0.67 (inactive)
C[C@]12C/C(=C/O)C(=O)C[C@@H]1CC[C@@H]1[C@@H]2CC[C@@]2(C)[C@H]1CC[C@]2(C)O [Oxymetholone],CDA2-GFP sporulation assay sensitivity score,[1]; [15],1.28 (inactive)
same,growth sensitivity score,[3]; [15],9.13 (active)
CC[C@@H](C(N)=O)N1CCCC1=O [Levetiracetam],CDA2-GFP sporulation assay sensitivity score,[1]; [15],1.7 (inactive)
same,growth sensitivity score,[2]; [15],-2.51
same,growth sensitivity score,[3]; [15],-1.26 (inactive)
C[C@]12Cc3c[nH]nc3C[C@@H]1CC[C@@H]1[C@@H]2CC[C@@]2(C)[C@H]1CC[C@]2(C)O [Stanozolol],CDA2-GFP sporulation assay sensitivity score,[1]; [16],-4.38 (inactive)
same,growth sensitivity score,[2]; [16],9.25 (active)
same,growth sensitivity score,[3]; [16],1.13 (inactive)
C[C@]12CC[C@H]3[C@@H](CCC4=CC(=O)CC[C@@H]43)[C@@H]1CC[C@@H]2O [19-Nortestosterone],CDA2-GFP sporulation assay sensitivity score,[1]; [16],1.91 (inactive)
same,growth sensitivity score,[2]; [16],5.3 (active)
same,growth sensitivity score,[3]; [16],2.24 (active)
O=C1CN=C(c2ccccc2)c2cc([N+](=O)[O-])ccc2N1 [Nitrazepam],CDA2-GFP sporulation assay sensitivity score,[1]; [16],-0.69 (inactive)
same,growth sensitivity score,[2]; [16],8.16 (active)
same,growth sensitivity score,[3]; [16],2.01 (active)
CS(=O)(=O)Nc1ccc(Cc2noc(-c3ccc4[nH]cc(CCN)c4c3)n2)cc1,CDA2-GFP sporulation assay sensitivity score,[1]; [16],2.55 (inactive)
same,growth sensitivity score,[2]; [16],-0.07 (inactive)
same,growth sensitivity score,[3]; [16],0.39 (inactive)
O=c1c2ccccc2[se]n1-c1ccccc1 [Ebselen],growth sensitivity score,[2]; [16],-16.9
NC(=O)OCCCc1ccccc1 [Phenprobamate],CDA2-GFP sporulation assay sensitivity score,[1]; [15],-0.41 (inactive)
same,growth sensitivity score,[2]; [15],-0.54 (inactive)
same,growth sensitivity score,[3]; [15],0.48 (inactive)
